FXIIa inh mix = human factor XIIa inhibitors, primary screen, biochemical, pooled compound mixtures, fluorogenic substrate; Coagulation factor XII (Homo sapiens), P00748; purified FXIIa; inhibition, % at 5 µM; 62,000 compounds, 0.2% hits; AID 684, 2007;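 note: 0% = enzyme without compound and 100% = no enzyme blank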
HePTP inh = inhibitors of human HePTP phosphatase, primary screen, biochemical, absorbance, leukemia target. AID 521, 2006. 110,000 compounds, 0.64% hits. recombinant HePTP phosphatase activity, OD absorbance. inhibition, % at 20 µM; in the data active = inhibition above about 50%;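 note: plate controls were vehicle for no effect and reference inhibitor for full effect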
Target sequence (P35236 whole entry, looked up): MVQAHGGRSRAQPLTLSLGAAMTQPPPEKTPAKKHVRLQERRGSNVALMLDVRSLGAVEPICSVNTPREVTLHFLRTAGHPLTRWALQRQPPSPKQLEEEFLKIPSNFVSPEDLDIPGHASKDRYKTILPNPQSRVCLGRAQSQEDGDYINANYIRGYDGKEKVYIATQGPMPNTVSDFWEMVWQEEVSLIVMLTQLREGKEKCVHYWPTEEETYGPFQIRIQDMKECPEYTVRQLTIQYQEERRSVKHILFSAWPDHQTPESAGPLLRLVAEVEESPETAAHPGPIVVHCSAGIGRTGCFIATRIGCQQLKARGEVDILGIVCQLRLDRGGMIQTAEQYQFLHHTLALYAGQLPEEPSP
Calb biofilm kill = clotrimazole potentiators killing Candida biofilms, primary screen, with clotrimazole, Alamar Blue. C. albicans biofilm + clotrimazole. AID 834, 2007. 85,000 compounds, 0.14% hits. inhibition, % at 6 µM;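 active = inhibition above 20%; inactive = inhibition below 20%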;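 note: preformed 24 hr biofilms exposed to compound for 48 hr; 0% = biofilm without compound and 100% = blank killed by clotrimazole plus chlorhexidine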
D1 mod = D1 CRE-luciferase signal change, two-sided – cell-based, HEK293 D1, dopamine EC30, D1 allosteric modulator project, primary screen; 58,000 compounds, 5.9% hits; B-score at 10 µM; dopamine EC30 potentiation; actives deviate in either direction; AID 641, 2007;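 active = luminescence count or its row- and column-corrected plate score outside the 99.7% band of the plate's sample wells, on either side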
TNAP act DEA = human TNAP enzyme activators, primary screen, biochemical, luminescent, intermediate phosphate acceptor level; 64,000 tested, under 10 active; purified TNAP, CDP-star luminescence, 100 mM DEA, 30 min; hits give high values; scale: 0 levamisole-inhibited, 1 vehicle-only enzyme; Alkaline phosphatase, tissue-nonspecific isozyme (Homo sapiens), P05186; activation factor at 20 µM; AID 813, 2007;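 active = activation factor of at least 2 at 20 µM, relative to controls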
FXIa inh mix = FXIa protease inhibitors in compound pools, primary screen, biochemical, 10-compound mixtures; Coagulation factor XI (Homo sapiens), P03951; AID 680, 2007; inhibition, % at 5 µM; 62,000 compounds, 0.19% hits; purified FXIa, fluorogenic substrate, pooled mixtures;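 note: each value is inhibition by a whole ten-compound pool holding the compound; 0% = enzyme with no mixture and 100% = wells lacking enzyme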
D1 mod confirm = D1 receptor positive allosteric modulators, retest, confirmation, cell-based, HEK293 D1, CRE-luciferase, duplicate; shares compounds with D1 mod; dopamine EC30 potentiation; hits give high values; luminescence at 10 µM; 2,200 compounds, 88% hits; AID 642, 2007;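 active = luminescence in either of two replicates above the same-plate mean plus 3 SD of the low-dose dopamine control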
D1 no dopamine = D1 receptor agonism without dopamine, confirmation, mechanism study for D1 allosteric modulator project, cell-based, HEK293 D1, CRE-luciferase, secondary assay 1; shares compounds with D1 mod; luminescence, no dopamine; hits give high values; luminescence at 10 µM; 1,900 compounds, 0.8% hits; in the data active = luminescence above about 3900
Isoprot counter = isoproterenol response counter-screen activity for D1 modulators. 2,200 compounds, 63% hits. HEK293 D1 CRE-luciferase, isoproterenol EC30 counter-screen; hits give high values. luminescence at 10 µM. AID 647. shares compounds with D1 mod;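 active = luminescence in either replicate above plate mean of wells with a partly effective reference agonist dose plus 3 SD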;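 note: isoproterenol raises cAMP through native beta-adrenoceptor Gs so signal bypasses D1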
Numbers without * were called inactive; . = not tested or not shown. Many of the other results were omitted from the sample, so hits are more common in it than they were. Cut-off read from the data, not from the text of the source, unless noted: active = inhibition above about 20% (passing the limit was not always enough); inactive = the rest.

SMILES	FXIIa inh mix	HePTP inh	Calb biofilm kill	D1 mod	TNAP act DEA	FXIa inh mix	D1 mod confirm	D1 no dopamine	Isoprot counter
Cn1c(=O)n(C)c2cc(S(=O)(=O)NCc3ccco3)ccc21	5	0	0	2.4*	0.9	-1	5820	1724	2888
CCCNc1nc2c(c(=O)[nH]c(=O)n2C)n1CCc1ccccc1	9	2	4	3.1*	0.8	16	8752*	1684	2952
O=C1CSc2ccccc2N1Cc1ccccc1F	0	-7	1	3.5*	0.9	0	6672*	1472	2720
Cc1ccc(S(=O)(=O)N2CCN(Cc3nc4sc(C)c(C)c4c(=O)[nH]3)CC2)cc1	.	.	5	.	.	.	.	.	.
Cc1ccc2ncnc(Nc3cccc(C(F)(F)F)c3)c2c1	.	6	.	.	.	.	.	.	.
COCCCNC(=O)CN(c1cccc([N+](=O)[O-])c1)S(=O)(=O)c1ccccc1	.	9	.	.	.	.	.	.	.
COC(=O)c1nn(-c2ccccc2)ccc1=O	.	.	6	.	.	.	.	.	.
O=C(Nc1cccc(Cl)c1)c1ccc(-n2cnnn2)cc1	.	-3	.	.	.	.	.	.	.
FC(F)(F)c1cccc(-c2nnc3ccc(C(F)(F)F)cn23)c1	4	-5	5	1.2	0.9	-11	.	.	.
CC1=NN(c2ccc(S(N)(=O)=O)cc2)C(=O)/C1=C\c1ccc(-c2ccc(Br)cc2)o1	.	-3	.	.	.	.	.	.	.
Cc1ccc(C(=O)Nc2cccc(O)c2)o1	.	0	.	.	.	.	.	.	.
N#Cc1c(-c2ccccc2)cc(C2CC2)nc1N	-16	-2	-6	25*	0.9	3	29052*	1688	5036*
O=S1(=O)CCC(N2CCCCC2)C1 (stereo unspecified)	.	-1	.	.	.	.	.	.	.
CC(C)(C)c1csc(NC(=O)c2ccc(Cl)c([N+](=O)[O-])c2)n1	.	-7	.	.	.	.	.	.	.
O=c1c2ccccc2nc(SCc2cn3ccsc3n2)n1-c1ccc(F)cc1	8	8	5	8.2*	1	8	10696*	1584	4168*
Cc1cc(C)n2c(SCC(=O)NCc3ccco3)nnc2n1	-2	6	8	-0.6	0.9	13	.	.	.
CCOC(=O)c1ccc(N2C(=O)c3n[nH]c(C)c3C2c2ccc(OC)cc2)cc1 (stereo unspecified)	5	4	6	0.35	1	5	.	.	.
COc1cccc2c1NC(c1ccc(Cl)cc1)C1CC=CC21 (stereo unspecified)	.	6	.	.	.	.	.	.	.
Cc1cc(C)n(-c2cc(Oc3ccccc3)nc(-c3ccccc3)n2)n1	.	0	.	.	.	.	.	.	.
COc1ccc(-c2nnc3sc(C4CCCCC4)nn23)cc1OC	2	0	-3	15*	1.1	4	20172*	.	14084*
CC1(C)CC(=O)C2=C(C1)NC1=C(C(=O)CC(C)(C)C1)C2c1ccccc1OCc1ccccc1	.	2	.	.	.	.	.	.	.
CN(Cc1ccccc1)c1nc2c(c(=O)[nH]c(=O)n2C)n1Cc1ccccc1	7	.	-3	23*	0.9	-3	19372*	1600	5128*
CNc1nc(Nc2ccc(C(C)=O)cc2)nc(OC(C(F)(F)F)C(F)(F)F)n1	19	2	.	21*	0.9	7	17924*	1544	5672*
c1ccc(C2=Nn3c(nnc3-c3ccncc3)SC2)cc1	8	3	9	2.9*	0.9	0	9856*	1576	2808
Clc1ccc(Cc2nn3c(Cn4nnc5ccccc54)nnc3s2)cc1	3	2	4	5.3*	1	2	9044*	1448	3504*
SMILES	FXIIa inh mix	HePTP inh	Calb biofilm kill	D1 mod	TNAP act DEA	FXIa inh mix	D1 mod confirm	D1 no dopamine	Isoprot counter
Fc1ccc(C(c2nnnn2Cc2cccs2)N2CCN(c3ccccc3)CC2)cc1 (stereo unspecified)	.	.	7	.	.	.	.	.	.
O=C(O)CCNC(=O)/C(=C\c1ccccc1)NC(=O)c1ccccc1	.	-3	.	.	.	.	.	.	.
Clc1ccccc1-c1nn2c(-c3ccccn3)nnc2s1	.	4	1	.	0.9	.	.	.	.
C1CN(CC2CSC(=NC34CC5CC(CC(C5)C3)C4)O2)CCO1 (stereo unspecified)	.	-12	.	.	.	.	.	.	.
CCCc1nc2oc3c(NCCOCCO)ncnc3c2c2c1COC(C)(C)C2	3	11	8	14*	1	4	18640*	.	3792*
Cc1ccc(-c2nnc3n2N=C(c2ccccc2Br)CS3)cc1	2	-6	6	16*	0.9	3	15256*	1688	5504*
COc1cccc(Cn2nnc(C(=O)NCc3ccccc3Cl)c2N)c1	0	6	15	6.8*	0.9	6	16056*	1908	4360*
CCCc1cc2c(c(NC(C)=O)n1)c(=O)oc1ccccc12	-17	4	5	7.9*	1	-3	21272*	1716	4588*
Brc1ccc2oc3c(N4CCOCC4)ncnc3c2c1	4	1	7	5.1*	1	2	8996*	1872	3652*
CCN1CCN(C(c2cccs2)C(C)NC(=O)CC(C)C)CC1 (stereo unspecified)	6	1	2	4.7*	1	5	3812	1520	2340
CCc1nc(NCCCn2ccnc2)c2oc3ccccc3c2n1	14	-5	0	5.5*	1	-1	13664*	.	3032*
CC(=O)Oc1ccc(C(=O)Nc2ccc(C(=O)O)cc2)cc1	.	3	.	.	.	.	.	.	.
COc1ccc(OC)c(C2C(C(C)=O)=C(O)C(=O)N2CCC(=O)O)c1 (stereo unspecified)	2	3	7	2.7*	0.9	10	4144	1648	2524
C=CCOc1nc(-c2ccncc2)nc2ccccc12	.	6	5	6.5*	0.9	.	15684*	.	3112*
O=S(=O)(c1ccccc1C(F)(F)F)N1CCOCC1	9	-9	8	4.9*	1	0	4520	1508	2400
Cc1sc2nc(C3CC3)nc(NCCNS(C)(=O)=O)c2c1C	5	7	8	6.5*	0.9	-2	10452*	1764	2956
Cc1ccc(N2C(=O)c3ccccc3NC2c2ccccc2)cc1Cl (stereo unspecified)	.	11	.	.	.	.	.	.	.
O=C(C1CCC(CNS(=O)(=O)c2cccs2)CC1)N1CCCCC1 (stereo unspecified)	-14	3	-2	.	0.9	-2	.	.	.
Clc1cccc2sc(N3CCOCC3)nc12	12	3	6	0.62	0.9	-1	.	.	.
O=c1oc2cc(OC/C=C/c3ccccc3)ccc2c2c1CCCC2	.	4	.	.	.	.	.	.	.

Assay outcomes deposited in PubChem BioAssay by several laboratories.
